Assay outcomes (PubChem)
ERAP1 inh – human ERAP1 aminopeptidase inhibitors, primary screen, biochemical, single point, plate reader; Endoplasmic reticulum aminopeptidase 1 (Homo sapiens), Q9NZ08; recombinant ERAP1, Leu-AMC fluorescence, 60 min; 340,000 tested, 0.15% active; inhibition, % at 10.7 µM;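 active = mean replicate inhibition of at least 30%, or all replicates individually reaching that 30% level; inactive = mean below 30% and not every replicate reaching it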;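 note: 0% = neutral control wells and 100% = L-leucinethiol positive control wells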
DENV2 CPE rescue – inhibitors of DENV2 cytopathic effect, primary screen, cell-based, plate reader, single concentration. AID 651640, 2012. CPE inhibition, % at 9.99 µM. 350,000 tested, 1.7% active. DENV2-infected cells, cytopathic effect rescue; in the data active = CPE inhibition above about 20%, passing the limit was not always enough; tested in BHK-21 cells;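 note: 0% = median of neutral control wells and 100% = median of positive control wells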
ERp5 inh – inhibitors of ERp5-driven insulin aggregation, primary screen, biochemical, turbidity, absorbance 650 nm, single point; inhibition, % at 9.99 µM; 90 min; Protein disulfide-isomerase A6 (Homo sapiens), Q15084; 350,000 tested, 0.05% active;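 active = mean replicate inhibition above about 25%, with every replicate also reaching it, limit read from the data, passing the limit was not always enough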
AF4-AF9 inh – inhibitors of AF4 peptide binding to AF9, primary screen, biochemical, AlphaScreen, biotin-AF4 peptide, FLAG-AF9, single point; 350,000 tested, 0.47% active; Protein AF-9 (Homo sapiens), P42568; inhibition, % at 10 µM;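 active = every replicate reaching a set inhibition limit, whatever the replicate mean, cut at about 25% in these data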;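 note: 0% = plate neutral control median and 100% = total signal loss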
Target sequence (P42568 whole entry, looked up): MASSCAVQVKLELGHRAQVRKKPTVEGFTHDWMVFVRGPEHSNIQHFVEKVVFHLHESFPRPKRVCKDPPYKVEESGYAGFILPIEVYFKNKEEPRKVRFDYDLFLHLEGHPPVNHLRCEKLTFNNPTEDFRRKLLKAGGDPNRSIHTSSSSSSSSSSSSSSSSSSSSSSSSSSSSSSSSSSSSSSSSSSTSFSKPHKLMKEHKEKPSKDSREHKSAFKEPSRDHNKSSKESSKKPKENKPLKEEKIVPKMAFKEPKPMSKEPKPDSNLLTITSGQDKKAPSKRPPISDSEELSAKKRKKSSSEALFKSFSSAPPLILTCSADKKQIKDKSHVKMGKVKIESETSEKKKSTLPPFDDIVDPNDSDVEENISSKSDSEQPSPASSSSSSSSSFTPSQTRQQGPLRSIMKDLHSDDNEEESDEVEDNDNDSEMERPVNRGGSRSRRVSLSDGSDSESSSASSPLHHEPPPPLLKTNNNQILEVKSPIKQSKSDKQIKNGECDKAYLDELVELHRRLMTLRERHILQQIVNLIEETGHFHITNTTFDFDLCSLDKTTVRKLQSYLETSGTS
PDI inh – inhibitors of human PDI, primary screen, biochemical, turbidity, single point, plate reader; AID 588391, 2011; inhibition, % at 10 µM; 350,000 tested, 0.052% active; PDI insulin aggregation turbidity, A650, 90 min;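 active = mean inhibition across replicates of 30% or more, whatever share of single replicates reach that level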
Active calls of the source: *; ? = inconclusive; / = no result shown; ! = repeats disagree. Rows were chosen to be rich in hits. Some 1.8% of all compounds tested hit in one or more screens of this group.

SMILES	ERAP1 inh	DENV2 CPE rescue	ERp5 inh	AF4-AF9 inh	PDI inh
CCCNC(=O)C[C@H]1C[C@H]2c3cc(NC(=O)CN(C)C)ccc3O[C@H]2[C@H](CO)O1	/	-4	/	/	/
CC1CC(OCC(O)C[N+]2(C)CCOCC2)CC(C)(C)C1 (configuration not stated)	109*	-3	0	-6	-1
Cc1ccccc1S(=O)(=O)N1CC[C@@H]2[C@H]1c1cc(-c3ccc(C#N)cc3)ccc1N(C)[C@H]2CO	-1	27*	-1	-5	/
COc1ccc(NC(=O)C2CCC(CNS(=O)(=O)c3cccs3)CC2)cc1OC (configuration not stated)	-3	31*	2	-1	3
Cc1nnc2ccc(N3CCCCC3)nn12	-2	17	1	-1	5
CCC(=O)N1[C@H](CO)[C@H](c2ccc(C3=CCCC3)cc2)C12CN(C(=O)COC)C2	3	-3	0	-7	/
O=C(CN1C(=O)NC2(CCCC2)C1=O)Nc1cc(C(F)(F)F)ccc1N1CCCCC1	-1	-4	34*	0	-11
O=C(NCCCN1CCOCC1)[C@H]1[C@H](CO)[C@H]2Cn3c(cccc3=O)[C@@H]1N2C(=O)C1CCCCC1	-1	-6	7	-3	/
COCCOC(=O)N1C(=O)[C@@]2(c3cc(C#Cc4ccc(OC)cc4)ccc31)[C@H](C(=O)N1CCc3cc(OC)c(OC)cc3C1)[C@H]1C(=O)O[C@H](c3ccccc3)[C@H](c3ccccc3)N1[C@@H]2c1ccc(OCCO)cc1	-1	-4	0	-2	/
Cc1ccc(-n2cc(CN3CCN(Cc4nccn4C)CC3)c(-c3cccc(C)c3)n2)cc1	5	-6	7	29*	-6
CCc1c(C)c2cc(Cl)c(O)c(CN(CC)CC)c2oc1=O	85*	-8	4	5	4
Cc1cc2c3c(c1C)C1(C(=O)N3C(C)(C)CC2C)C(C#N)=C(N)Oc2n[nH]c(C)c21 (configuration not stated)	0	-3	0	-4	-5
O=C(CN1CCOCC1)N1CCCCN2[C@@H](CO)[C@@H](c3ccc(-c4ccccc4)cc3)[C@@H]2C1	3	61*	5	-1	/
COCC(=O)N1[C@H](C#N)[C@@H](c2ccccc2-c2ccccc2F)[C@@H]1CO	0	2	-4	-3	/
C[C@@H]1CN([C@H](C)CO)C(=O)Cc2cc(NC(=O)Nc3ccc(F)cc3)ccc2O[C@H]1CN(C)S(=O)(=O)c1ccc(Cl)cc1	1	21*	7	1	/
CCCNC(=O)N1CC2(CCN(C(=O)CCC)CC2)c2c(n(C)c3cc(OC)ccc23)[C@H]1CO	-1	-2	3	2	/
C[C@@H]1CN([C@H](C)CO)C(=O)c2cc(NC(=O)CCCN(C)C)ccc2O[C@@H](C)CCCCO[C@H]1CN(C)S(=O)(=O)c1ccccc1	-5	23*	1	4	/
C[C@H](CO)N1C[C@H](C)[C@@H](CN(C)Cc2ccc(C(F)(F)F)cc2)Oc2ccc(NC(=O)C3CCCCC3)cc2CC1=O	0	42*	-7	1	/
CCOC(=O)CC1=NN(c2ccccc2)C(=O)C1=c1sc(=C2SC(C)=C(C)N2CC)c(=O)n1CC	/	0	8	40*	6
Cc1cccc(C)c1Nc1c(-c2ccccn2)nc2ccccn12	0	1	2	/	2
CO[C@H]1CN(C)C(=O)c2cccc(C#N)c2OC[C@@H]2O[C@H](CC[C@H]2OC)CCN(C)C(=O)[C@H]1C	0	-1	1	1	/
COc1ccccc1-c1cn(CC[C@H]2CC[C@H](NC(=O)c3cnccn3)[C@@H](CO)O2)nn1	-2	7	4	2	/
CN1C(=O)c2cc(NC(=O)c3cccc(F)c3)ccc2OC[C@H]2O[C@H](CC(=O)N3CCc4ccccc4C3)CC[C@@H]21	1	78*	0	1	/
O=C([C@H]1[C@H](CO)[C@H]2Cn3c(cccc3=O)[C@@H]1N2CC1CCCC1)N1CCOCC1	3	23*	15	-1	/
CCCNC(=O)Nc1ccc2c(c1)C(=O)N(C)C[C@H](OC)[C@H](C)CN(Cc1cncnc1)[C@@H](C)CO2	-2	11	0	-1	/
SMILES	ERAP1 inh	DENV2 CPE rescue	ERp5 inh	AF4-AF9 inh	PDI inh
CC(C)Cn1c(=O)c2ccccc2n2c(CCC(=O)O)nnc12	1	70*	3	-1	1
CN=c1scc(C)n1/N=C/c1ccc(O)c(O)c1O	/	/	/	/	0
COc1ccc(OC(=O)N(C)C[C@@H]2OCc3cn(nn3)CCCC(=O)N([C@H](C)CO)C[C@H]2C)cc1	-1	18	1	2	/
C[C@H]1CN([C@@H](C)CO)C(=O)c2cc(C#CC(C)(C)O)cnc2O[C@@H]1CN(C)C(=O)c1ccccc1F	-2	-1	2	-4	/
C[C@@H]1CN([C@H](C)CO)C(=O)c2cc(NC(=O)c3ccccc3)ccc2O[C@@H](C)CCCCO[C@H]1CN(C)Cc1ccncc1	-1	-2	-3	0	/
COc1ccc2c3c([nH]c2c1)[C@@H](CO)N(C(=O)CN(C)C)CC31CN(CC2CC2)C1	6	-4	-1	16	/
Cc1ccccc1S(=O)(=O)N1CC[C@@H]2[C@@H](CO)N(C)c3ccc(-c4ccccc4)cc3[C@@H]21	-1	-1	-2	4	/
CO[C@H]1CN(C)C(=O)c2cc(NC(=O)CC(F)(F)F)ccc2OC[C@H](C)N(C(=O)C2CC2)C[C@@H]1C	4	-3	42*	-4	/
CO[C@@H]1CN(C)C(=O)c2ccc(NC(=O)C3CC3)cc2OC[C@@H](C)N(Cc2ccccc2)C[C@@H]1C	-7	2	-1	-1	/
CS(=O)(=O)Nc1ccc2c(c1)[C@@H]1C[C@@H](CC(=O)NCc3ccc(Cl)cc3)O[C@@H](CO)[C@@H]1O2	2	1	2	-7	/
Cc1noc(C)c1NC(=O)Nc1ccc2c(c1)CC(=O)N([C@@H](C)CO)C[C@H](C)[C@H](CN(C)S(=O)(=O)c1ccc(Cl)cc1)O2	0	-6	13	-2	/
COc1ccc(CC(N)c2csc(NC(=O)c3ccc(F)cc3)n2)cc1 (configuration not stated)	1	2	5	5	-6
C=C(NC(=O)C(=C)NC(=O)c1csc(C2=NC3c4csc(n4)C4NC(=O)c5csc(n5)C(C(C)(O)C(C)O)NC(=O)C5CSC(=N5)/C(=C/C)NC(=O)C(C(C)O)NC(=O)c5csc(n5)C3(CC2)NC(=O)C(C)NC(=O)C(=C)NC(=O)C(=C)NC(=O)C(C(C)C)NC2C=Cc3c(C(C)O)cc(nc3C2O)C(=O)OC4C)n1)C(N)=O (configuration not stated)	-5	60*	-2	1	-6
CNC(=O)C[C@H]1CC[C@H]2[C@H](COc3ccc(NC(=O)c4ccc(F)c(F)c4)cc3C(=O)N2C)O1	1	?	1	0	/
C/C=C/c1ccc2c(c1)O[C@H](CN(C)S(=O)(=O)c1ccc(C)cc1)[C@H](C)CN([C@H](C)CO)S2(=O)=O	2	20*	1	5	/
O=C(CCN1CCCCC1)NCC[C@@H]1CC[C@H](NC(=O)C2CCC2)[C@@H](CO)O1	-1	46*	-1	-1	/
Cc1noc(C)c1S(=O)(=O)N(C)C[C@@H]1OCCCC[C@@H](C)Oc2ccc(NC(=O)Nc3ccc(F)cc3)cc2C(=O)N([C@@H](C)CO)C[C@@H]1C	1	46*	-2	-1	/
